Potency and activity, negative = inhibition data for 98 molecules are collected here from PubChem BioAssay AID504332 (National Center for Advancing Translational Sciences (NCATS), 2011).

Where “and” joins values, the source holds several entries; their conditions need not be identical. Equal values may be shown once. In all, about 350,000 compounds went through this assay and about 31,000 (8.9%) were called active. Roughly 15% stayed inconclusive and do not appear here. Calls come from the whole dose curve; as a rule, active = well fitted inhibition curve with a large enough effect; inconclusive = small, poorly fitted or top-dose-only effect; inactive = no such curve, though single readings can be large or run the other way. The list comes from a sample in which actives are over-represented; it also holds similar structures and randomly drawn compounds. Where a call stands in place of a potency, no number is given. The source holds several records for some structures; these can differ, active in one and inactive in another.
Potency is the fitted concentration of half-maximal effect.

Histone-lysine N-methyltransferase EHMT2 (Homo sapiens), sequence (Q96KQ7 913-1193 limits assumed): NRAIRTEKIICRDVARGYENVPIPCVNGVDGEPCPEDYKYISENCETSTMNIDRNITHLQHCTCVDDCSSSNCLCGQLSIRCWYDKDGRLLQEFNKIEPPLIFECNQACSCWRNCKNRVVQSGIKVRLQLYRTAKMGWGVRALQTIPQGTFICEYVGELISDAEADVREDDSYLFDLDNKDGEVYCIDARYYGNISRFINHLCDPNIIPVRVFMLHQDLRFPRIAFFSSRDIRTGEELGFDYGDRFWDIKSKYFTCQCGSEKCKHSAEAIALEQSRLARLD

The experiment deals with Histone-lysine N-methyltransferase EHMT2 (Homo sapiens) (UniProt Q96KQ7). The experiment is described as follows: qHTS Assay for Inhibitors of Histone Lysine Methyltransferase G9a. Note: nearly all actives have a fitted effect of over 75% in size. Conditions: G9a H3K9 monomethylation, AlphaScreen, 2 h; series mostly up to 59 µM. In outline:
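Step 1: enzyme (final 20 nM) with compound, 15 min RT. Step 2: substrate peptide 500 nM and SAM 20 uM, 2 h RT. Step 3: anti-H3K9me1 antibody and AlphaScreen beads, 10 min, then plate read.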
For orientation: Quantitative high-throughput screening tests each substance at several concentrations.
Regarding `O=C(Nc1ccc2nc(SCCOc3ccccc3)sc2c1)c1ccco1`, the Potency result is “inactive”.

Regarding `Cc1cc2c(cc1C)C(c1cccc(OC(C)C)c1)CC(=O)N2` (stereo not drawn), the Potency result was “inactive”.

Take `COC(=O)[C@H]1[C@H]2C[C@H]3c4[nH]c5ccccc5c4CCN3C[C@@H]2CC[C@@H]1O`: the Potency result is “inactive and 12.6 µM (active)”.

For `Cc1cccc(Cn2cnc3c(N)c(C)c(C)cc32)c1`, the Potency was 44.7 µM (active).

Take `Cc1ccc(CN(CC(=O)NCC2CCCO2)S(=O)(=O)c2ccc(C)cc2)cc1` (stereo not drawn): the Potency result was “inactive”.

As for `O=C1Nc2ccc(Br)cc2/C1=N/N=C/C1=C(N2CCOCC2)C(=C\c2ccccc2)/CC1`, the Potency is 12.6 µM (active).

Regarding `CCCC[C@H]1C(=O)N(c2ccccc2)N(c2ccc(O)cc2)C1=O`, the Potency was 7.94 µM (active).

Take `COc1ccc(Cl)cc1C(=O)NNC(=S)NC1CCCC1`: the Potency entry is “inactive”.

For `O=C(c1ccc2ccccc2n1)N1CCN(c2ccccc2Cl)CC1`, the Potency was 44.7 µM (active).

Consider `O=C(Nc1ccc(N2CCOCC2)cc1)c1ccc(-c2ccccc2[N+](=O)[O-])o1`, for which the Potency was 17.8 µM (active).

As for `CCCOc1cccc(C(=O)Nc2cccc(NC(=O)c3ccc(C(C)(C)C)cc3)c2)c1`, the Potency result is “inactive”.

For `O=C(/C=C/Nc1ccccc1OC(F)(F)F)C(F)(F)F`, the Potency result is “inactive”.

On to `Cc1ccc(C(C)C)cc1OCC(=O)Nc1ccccc1N1CCCC1`, for which the Potency is 79.4 µM (active).

In the case of `C/C(CC(=O)NCc1ccc(Cl)cc1)=N\NC(=O)COc1ccc(C)cc1Br`, the Potency entry is “inactive”.

Take `COC(=O)c1c(NC(=O)COc2ccc(Cl)cc2Cl)sc2c1CC(C)(C)NC2(C)C`: the Potency is 31.6 µM (active).

In the case of `COc1ccc(CCC(=O)NCCc2csc(-c3ccc(Cl)cc3)n2)cc1`, the Potency entry was “inactive”.

For the molecule `CC1CCN(S(=O)(=O)c2ccc3c(c2)N(CC(=O)NCCc2ccccc2)C(=O)CO3)CC1`, the Potency result was “inactive”.

Take `CC1CCCN(C(=O)c2ccc3c(c2)C(=O)N(CCC2=CCCCC2)C3=O)C1` (stereo not drawn): the Potency was 39.8 µM (active).

With `COc1ccc(CNc2ccc3c(c2)CCC3)cc1OC`, the Potency was 39.8 µM (active).

`COCC(=O)N1CCCC(C(=O)c2ccc(C(F)(F)F)cc2)C1` (stereo not drawn): the Potency result is “inactive”.

As to `O=c1cc(CO)oc(C(Nc2cccc(C(F)(F)F)c2)c2ccccn2)c1O` (stereo not drawn), the Potency is 1.26 µM (active).

With `CCCC(=O)Nc1ccc(C(=O)NCCCn2ccnc2)cc1`, the Potency result is “inactive”.

With `COc1ccc(C2CC(c3cccs3)=NN2c2ccccc2)cc1` (stereo not drawn), the Potency result is “inactive”.

In the case of `COC(=O)c1cc2occc2n1Cc1nc(-c2ccc(C)cc2)oc1C`, the Potency result was “inactive”.

On to `COc1ccc(CC(=O)N/N=C/c2cc([N+](=O)[O-])cc(Br)c2O)cc1`, for which the activity, negative = inhibition is -16.6% [at 102 µM] (inactive).

With `COc1cc2nc(NCC(C)c3ccccc3)n3nc(-c4ccccc4)nc3c2cc1OC` (stereo not drawn), the Potency result was “inactive”.

`Cc1cc(C)cc(N)c1`: the activity, negative = inhibition is 2.02% [at 0.501 µM] (inactive).

On to `O=C(NCCCn1ccnc1)C(=O)c1cn(CC(=O)N2CCCCCC2)c2ccccc12`, for which the Potency entry was “inactive”.

For `COc1ccc(C(=O)NC2CC2)cc1OC1CCN(Cc2ccc(SC)cc2)CC1`, the Potency entry is “inactive”.

With `CN(C)C(CNC(=O)c1cccc(S(=O)(=O)Nc2ccc(Br)cc2)c1)c1ccco1` (stereo not drawn), the Potency was 50.1 µM (active).

`Cc1ccc2nc(SCC(=O)N3CC(C)OC(C)C3)nc(=O)n2c1` (stereo not drawn): the Potency entry was “inactive”.

As to `CCOC(=O)c1[nH]c(C)c(CCC(=O)NCc2ccccc2C)c1C`, the Potency entry is “inactive”.

`O=c1n(Cc2cccc(C(F)(F)F)c2)c2ccccc2c2nc(-c3ccccc3)nn12`: the Potency entry was “inactive”.

For the molecule `O=C(CP(=O)(c1ccccc1)c1ccccc1)N1CCOCC1`, the Potency entry is “inactive”.

Take `O=C(CC(c1cccs1)N1Cc2ccccc2C1=O)Nc1ccc(F)cc1F` (stereo not drawn): the Potency entry is “inactive”.

For `O=C(COc1ccc(Cl)cc1)NCc1nnc(SCC(=O)NCC2CCCO2)o1` (stereo not drawn), the Potency entry is “inactive”.

On to `Cc1ccc(Cl)cc1NC(=O)CSc1nccn1C`, for which the Potency result is “inactive”.

With `CCCCn1c(=O)c2oc3ccccc3c2n(CC(=O)Nc2ccccc2OC)c1=O`, the Potency entry is “inactive”.

`COc1ccc(C2c3c(oc4ccccc4c3=O)C(=O)N2Cc2ccc3c(c2)OCO3)cc1` (stereo not drawn): the Potency result is “inactive”.

For the molecule `CCOc1ccccc1CNC(=O)c1ccc2c(c1)nc1n2CCC(C)C1` (stereo not drawn), the Potency entry was “inactive”.

For `COc1ccc(-n2c(SCC(=O)NCc3cccs3)nnc2-c2ccoc2C)cc1`, the activity, negative = inhibition is -7.6% [at 12.7 µM] (inactive).

With `O=C(c1ccccc1)c1ccc2nc(N3CCCCC3)c3nncn3c2c1`, the Potency was 44.7 µM (active).

Consider `COc1ccccc1NC(=S)N1CCN(C(c2ccccc2)c2ccccc2)CC1`, for which the Potency is 28.2 µM (active).

On to `CCOC(=O)c1c(NC(=S)NC(=O)c2ccco2)sc2c1CCCC2`, for which the Potency entry was “inactive”.

Consider `COC(=O)c1scc(-c2ccc(C)cc2)c1S(=O)(=O)Nc1cc(Cl)c(OC)cc1OC`, for which the Potency entry is “inactive”.

Regarding `Cc1csc(NC(=O)c2ccc(-c3ccc(Cl)cc3Cl)o2)n1`, the Potency entry was “inactive”.

As to `CC(CN1CCOCC1)OC(=O)c1ccc(C(C)(C)C)cc1` (stereo not drawn), the activity, negative = inhibition was 6.26% [at 0.501 µM] (inactive).

Consider `CC[n+]1cc(C)ccc1/C=C/c1ccc(N(C)C)cc1`, for which the Potency was 6.31 µM (active).

For `Cc1cccc(C)c1OCC(=O)NC(Cc1c[nH]c2ccccc12)C(=O)O` (stereo not drawn), the Potency result was “inactive”.

Consider `COc1ccccc1C(=O)NCCn1cc(SCc2ccccc2Cl)c2ccccc21`, for which the Potency result was “inactive”.

As for `O=C(CSc1nc2c(c(=O)[nH]1)CN(Cc1ccc3c(c1)OCO3)CC2)Nc1cc(F)ccc1F`, the Potency result was “inactive”.

For `Cc1cccn2c(=O)c3cc(C(=O)NC(C)c4ccccc4)c(=N)n(CCCO)c3nc12` (stereo not drawn), the Potency entry was “inactive”.

Take `CCOC(=O)C1CCCN(C(=O)/C=C/c2ccc(OC)cc2)C1` (stereo not drawn): the activity, negative = inhibition is -38% [at 102 µM] (inactive).

Turning to `O=S(=O)(c1ccc(SCc2ccc(Br)cc2)nc1)N1CCOCC1`, the activity, negative = inhibition was -2.71% [at 12.7 µM] (inactive).

Regarding `COc1ccc(N2CC(C(=O)N[C@@H](C)C(=O)N3CCCCC3)CC2=O)cc1` (stereo partly drawn), the activity, negative = inhibition was 13.8% [at 102 µM] (inactive).

As for `O=[N+]([O-])c1ccccc1OCCCCN1CCCCC1`, the Potency result was “inactive”.

Consider `COc1ccc(C2CC(=O)Nc3cc(C)c(C)cc32)c(OC)c1OC` (stereo not drawn), for which the Potency entry is “inactive”.

For `CC1=NN(c2ccc(Cl)c(C(=O)O)c2)C(=O)/C1=C/c1ccc(-c2ccccc2[N+](=O)[O-])o1`, the Potency was 31.6 µM (active).

Regarding `COc1cccc(CNC(=O)CCCC(=O)Nc2cccc([N+](=O)[O-])c2)c1`, the Potency entry is “inactive”.

Consider `Cc1ccc(S(=O)(=O)Nc2nc3ccccc3s2)cc1[N+](=O)[O-]`, for which the Potency result was “inactive”.

Regarding `CCc1ccc(S(=O)(=O)c2nnn3c2nc(NCc2ccccc2OC)c2cc(Cl)ccc23)cc1`, the Potency entry is “inactive”.

With `O=C(O)c1cccc2c1C(=O)N(C1CCCC1)C2`, the Potency entry is “inactive”.

Take `COc1cccc(CN2CCc3nc(SCC(=O)Nc4ccccc4)[nH]c(=O)c3C2)c1`: the Potency result was “inactive”.

In the case of `C=CCn1c(SCC(=O)NC23CC4CC(CC(C4)C2)C3)nc(O)cc1=O`, the Potency result is “inactive”.

On to `Cc1ccc(CNC(=O)Cn2c(=O)ccc3cc(S(=O)(=O)N4CCCC4)ccc32)cc1`, for which the Potency entry is “inactive”.

As to `Cc1ccc(NC(=O)Nc2cc(-c3ccccc3)nn2C)cc1Cl`, the activity, negative = inhibition is 4.64% [at 102 µM] (inactive).

With `O=C1N[C@@H](Cc2ccccc2)C(=O)N2[C@H]1C[C@]1(Br)c3ccccc3N(S(=O)(=O)c3ccccc3)[C@H]21`, the activity, negative = inhibition is 7.4% [at 2.33 µM] (inactive).

For `CCOC(=O)c1cc2c(=O)n3ccccc3nc2n(CC2CCCO2)c1=NC(=O)c1ccccc1F` (stereo not drawn), the Potency result was “inactive”.

Regarding `COc1ccc(/C=C(\C#N)C(=O)OCC(=O)N(C)C2CCS(=O)(=O)C2)cc1` (stereo not drawn), the Potency entry is “inactive”.

With `C/C(=N/Nc1nc(-c2ccccc2)c(CC(=O)O)s1)c1ccccc1`, the Potency is 1.78 µM (active).

`Cc1ccc(NC(=S)NCCc2ccc(Cl)cc2)c(C)c1`: the Potency entry is “inactive”.

For `CCOC(=O)N1CCc2c(sc3c2c(=O)n(Cc2ccccc2)c(=O)n3CC(=O)Nc2cccc(C)c2)C1`, the Potency entry was “inactive”.

Consider `Cc1nc(N)sc1N=Nc1c(C)n(C)n(-c2ccccc2)c1=O`, for which the activity, negative = inhibition is -3.39% [at 12.7 µM] (inactive).

As to `Cc1nc2ccn(Cc3cccnc3)c(=O)c2cc1C(=O)N1CCN(c2ccccc2F)CC1`, the Potency result was “inactive”.

Turning to `COc1cccc(-c2nc(CS(=O)CC(=O)NCc3ccc(F)cc3)c(C)o2)c1` (stereo not drawn), the Potency result was “inactive”.

For `CNS(=O)(=O)c1cccc(C(=O)NC2CCCc3ccccc32)c1` (stereo not drawn), the Potency entry is “inactive”.

For the molecule `COc1ccc(C2=NN(C(=O)c3ccccc3C(=O)O)C(c3ccccc3O)C2)cc1` (stereo not drawn), the Potency entry is “inactive”.

On to `Cc1ccc(OCC(=O)OCc2cc(=O)n3nc(C4CC4)sc3n2)cc1`, for which the Potency entry was “inactive”.

In the case of `COc1ccc(CN(C)C(=O)CC(c2ccccc2)c2ccccc2)cc1`, the Potency result was “inactive”.

Take `CCCCCn1c(CCCNC(=O)c2ccccc2OC)nc2ccccc21`: the Potency result is “inactive”.

As to `Cc1cccc(OCCNC(=O)CSc2ccc(C(F)(F)F)cc2[N+](=O)[O-])c1`, the Potency result is “inactive”.

Take `CC(=O)NC(=S)Nc1ccc(NC(=S)NC(=O)c2ccc([N+](=O)[O-])cc2)cc1`: the activity, negative = inhibition was -40% [at 102 µM] (inactive).

For `CCc1ccc(CNC(=O)c2ccc(CS(=O)c3ccc(Br)cc3)o2)cc1` (stereo not drawn), the Potency result was “inactive”.

For `Cc1cc(NC(=O)CC(C)C)cc(-c2nc3ncccc3o2)c1O`, the Potency result is “inactive”.

`Cc1ccc(C)n1C(Cc1ccccc1)C(=O)O` (stereo not drawn): the Potency was 35.5 µM (active).

On to `COc1ccc(-c2[nH]c3c(c2-c2c(-n4cccc4)n(C)c(=O)n(C)c2=O)c(=O)n(C)c(=O)n3C)cc1`, for which the Potency result was “inactive”.

Turning to `CC(C)(C)OC(=O)N1CCC(c2c(C(=O)NCc3ccccn3)cnn2-c2ccc(F)cc2)CC1`, the Potency entry was “inactive”.

Regarding `Cn1c(C(=O)NCCCN2CCN(c3cccc(Cl)c3)CC2)cc2c(=O)n(C)c3ccccc3c21`, the Potency is 7.94 µM (active).

For the molecule `O=C1c2cccc3cc(Br)cc(c23)C(=O)N1Nc1ccccc1`, the Potency result is “inactive”.

For the molecule `Nc1ccc(Nc2cc(O)c3ncccc3c2)cc1`, the Potency is 1.58 µM (active).

With `COc1ccccc1N1CCN(S(=O)(=O)c2ccc(Cl)cc2)CC1`, the Potency entry is “inactive”.

For `CCOc1cc(/C=N/O)ccc1OCc1ccccc1F`, the Potency entry was “inactive”.

`CSc1nc(=O)c2c(n1C)NC(=O)CC2c1ccccc1OC(C)C` (stereo not drawn): the Potency result was “inactive”.

`CCOc1ccccc1NC(=O)CCn1cnnn1`: the Potency result is “inactive”.

In the case of `COc1ccc(C(=O)CN2C(=O)NC3(CCc4ccccc43)C2=O)c(OC)c1` (stereo not drawn), the Potency entry was “inactive”.

On to `COC(=O)c1nn(-c2cccc(Cl)c2)ccc1=O`, for which the activity, negative = inhibition is -32% [at 102 µM] (inactive).

Consider `CCOC(=O)N1CCc2c(sc3c2C(=O)NC(c2ccccc2F)N3)C1` (stereo not drawn), for which the Potency result is “inactive”.

In the case of `COc1ccc(C)cc1-n1c(-c2ccc(C)cc2)cc2c1CC(C)(C)CC2=O`, the Potency result is “inactive”.
